Rows were chosen to be rich in hits. Some 6.1% of all compounds tested hit in one or more screens of this group.
Luciferase inh: qHTS Assay for Inhibitors of Firefly Luciferase. purified firefly luciferase, luminescence, 8 min. 2.2% of 72,000 active. Luciferin 4-monooxygenase (Photinus pyralis), P08659. AID 411, 2009. Potency, µM (top dose mostly 57.1 µM), without a hit: top-dose activity change, negative = inhibition, usual class: inhibitors; also: nearly all actives have a fitted effect of over 40% in size
Target sequence (P08659 whole entry, looked up): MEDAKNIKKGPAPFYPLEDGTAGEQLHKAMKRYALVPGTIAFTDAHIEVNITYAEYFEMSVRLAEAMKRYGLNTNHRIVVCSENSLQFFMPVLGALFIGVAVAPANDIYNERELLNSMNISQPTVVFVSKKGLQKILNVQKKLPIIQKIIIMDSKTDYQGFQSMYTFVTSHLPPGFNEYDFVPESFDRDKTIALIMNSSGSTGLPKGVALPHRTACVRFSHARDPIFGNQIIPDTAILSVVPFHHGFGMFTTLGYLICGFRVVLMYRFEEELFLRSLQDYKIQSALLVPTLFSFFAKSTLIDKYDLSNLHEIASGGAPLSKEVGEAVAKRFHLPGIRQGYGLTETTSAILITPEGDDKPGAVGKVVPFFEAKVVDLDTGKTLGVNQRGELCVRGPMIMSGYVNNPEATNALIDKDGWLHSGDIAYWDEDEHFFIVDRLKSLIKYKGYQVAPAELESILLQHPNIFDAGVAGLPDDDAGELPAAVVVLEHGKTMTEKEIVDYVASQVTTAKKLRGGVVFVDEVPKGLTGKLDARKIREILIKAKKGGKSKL
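qHTS concentration-response profiling: light output of P. pyralis luciferase with luciferin and 10 uM ATP, imidazole buffer pH 7.2. Read by luminescence after 8-min room-temperature incubation.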
PK Bst: Pyruvate Kinase. Potency, µM. 1.2% of 51,000 active. purified pyruvate kinase, luminescence ATP production; ribose 5-phosphate activator present at AC10; in the data active = potency below about 11 µM; inconclusive = mostly about 12 µM to 25 µM;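 the screen sought inhibitors and activators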;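 also: scaled between full activation by ribose 5 phosphate and full inhibition by luteolin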
Hsp90 Hop PPI: qHTS Assay for Disrupters of an Hsp90 Co-Chaperone Interaction | 0.44% of 71,000 active | AID 595, 2007 | Potency, µM (top dose mostly 57 µM), without a hit: at the highest dose activity change, negative = inhibition | AlphaScreen TPR2A-His6 binding biotin-Hsp90 C-terminal peptide; active = well fitted curve in either direction with a large enough effect; inconclusive = small, poorly fitted or top-dose-only effect, or another doubt
ERK AVP block: qHTS Assay for Inhibitors of the ERK Signaling Pathway using a Homogeneous Screening Assay; HEK293-V1b, vasopressin-stimulated pERK AlphaScreen; Potency, µM (highest dose often 57.5 µM), for inactives: at the highest dose activity, negative = inhibition, hits mostly inhibitors; 0.99% of 72,000 active; AID 995, 2007; also: nearly all actives have a fitted effect of over 55% in size
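V1b-HEK293 cells; cpd 30 min 37C; 25 nM vasopressin 5 min; lyse 10 min; AlphaScreen beads 5 hr RT. Normalized to DMSO basal and 25 nM vasopressin; AC50 by Hill fit.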
ALOX15 inhib: qHTS Assay for Inhibitors of 15-hLO (15-human lipoxygenase); 1.4% of 74,000 active; purified 15hLO-1, xylenol orange hydroperoxide absorbance; Polyunsaturated fatty acid lipoxygenase ALOX15 (Homo sapiens), P16050; Potency, µM (titrated, usually from 57.1 µM), for inactives: at the top dose activity change, negative = inhibition, most hits filed as inhibitors; also: nearly all actives have a fitted effect of over 55% in size
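Purified human 15hLO-1 (40 nM final) in 25 mM Hepes pH 7.5, 0.01% Triton X-100 was preincubated with compound 15 min at room temperature, then reacted 6 min with 50 uM arachidonic acid; hydroperoxide detected by Fe-XO, 573/405 nm absorbance ratio.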
Tau filament bind: qHTS Assay for Tau Filament Binding. 2% of 71,000 active. Potency, µM (top dose mostly 57.1 µM), inactives show at the top dose activity change, negative = inhibition. recombinant tau filaments, thioflavin S fluorescence, 15 h; filaments grown with octadecylsulfate alongside compound. AID 596, 2007. Microtubule-associated protein tau (Homo sapiens), P10636;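 also: actives lower thioflavin S fluorescence by blocking filaments or displacing dye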
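Read-out: ThS fluorescence, 450 nm excitation/510 nm emission; lower signal marks blocked filament formation or displaced dye. Tau at 1 uM with 30 uM ODS, 10 uM ThS, 5 mM DTT, 100 mM NaCl, 10 mM HEPES pH 7.4; 15 h, 37 C.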
Numbers without * were called inactive; i = inactive; ? = inconclusive; nt = no result given; [ ] = remark or other dose. Unless noted, calls follow the shape of the dose curve; as a rule, active = well fitted curve in the direction sought with a large enough effect; inconclusive = small, poorly fitted or top-dose-only effect, or another doubt; inactive = no such curve, though single readings can be large; an effect the other way counts as inactive or inconclusive. Unless noted, % is scaled to controls: 0 for no effect and ±100 for the full control effect; potency is read from the fitted curve at half-maximal effect.

SMILES	Luciferase inh	PK Bst	Hsp90 Hop PPI	ERK AVP block	ALOX15 inhib	Tau filament bind
CCC/C=C(\CCC)C(NS(=O)(=O)c1ccccc1)c1ccc(C(F)(F)F)cc1 (stereo not given)	nt	nt	?	25.9%	nt	-25.0%
COC(=O)CNC(=O)C1(C)C=CC2(CCCCC2)N1C(C)=O (stereo not given)	nt	nt	0.8%	12.3%	-0.2%	-9.4%
CC(C)=CC1C(CO)C1(C)C (stereo not given)	nt	nt	nt	-10.0%	?	nt
CCc1ccc2[nH]c(=O)c(CN(Cc3ccccc3OC)Cc3nnnn3Cc3ccco3)cc2c1	-5.7%	>57	-12.2%	0.5%	?	72.6%
Oc1c(Br)cc(Br)c2cccnc12	nt	nt	nt	-11.3%	12.2%	nt
CC(=O)N1CCN(c2ccc(Nc3nc(C)nc4c3oc3ccccc34)cc2)CC1	-2.9%	nt	?	10µM*	-11.1%	20µM*
Cc1c(C(=O)OCC(C)(C)CN(C)C)oc2ccccc12	12.6µM*	nt	-2.9%	-10.0%	-6.9%	-6.5%
COc1ccc(Oc2ncc3nc(-c4cn(C)c5ccccc45)c(=O)n(CCC#N)c3n2)cc1	0.5%[11.4 µM]	nt	5.01µM*	3.3%	6.6%	248.9%
COc1cc(OC)cc(C(=O)Nc2cccc(C(C)=O)c2)c1	?	nt	-1.1%	?	4.5%	-5.0%
N#Cc1cccc(-c2nc3cnc(Oc4cccc(Cl)c4)nc3n(C3CC3)c2=O)c1	-0.3%[11.4 µM]	nt	-5.4%	?	-2.1%	10µM*
Cc1ccc(Cl)cc1N1CCN(C(=O)CN2C(=O)c3cccc4cccc2c34)CC1	2.4%	5.3*	23.9%	25.8%	-25.8%	60.7%
Cc1[nH]c(C)c(CN(C)C)c1CN(C)C	-0.7%[11.4 µM]	nt	-1.2%[11 µM]	41.7%[11.5 µM]	-19.7%[11.4 µM]	0.3%[11.4 µM]
O=C1CCC(=O)N1c1ccccc1-c1ccccc1	1.6%	nt	-0.1%	-12.1%	1.2%	1.4%
COc1ccccc1CN(Cc1cc2cc(C)ccc2[nH]c1=O)Cc1nnnn1CC1CCCO1 (stereo not given)	-5.5%	>57	-2.8%	-11.2%	?	22.6%
O=C(COc1cccc2cccnc12)Nc1nccs1	15.8µM*	>57	-3.6%	-5.2%	13.4%	-3.2%
CN(C)c1ccccc1CN1CCCN(Cc2ccccc2N(C)C)C1c1ccncc1	2.2%[11.4 µM]	nt	-1.9%[11 µM]	-1.8%[11.5 µM]	11.8%[11.4 µM]	-13.5%[11.4 µM]
COc1ccc(C2C3=C(CC(C)(C)CC3=O)Oc3ncn(Cc4ccco4)c(=N)c32)cc1 (stereo not given)	3.5%	>57	-23.9%	?	-7.3%	15.8µM*
CC(C)CN1CC2(CCN(C(=O)c3csnn3)CC2)C1	-0.1%[11.4 µM]	nt	-3.4%	7.0%	13.0%	-4.7%
CS(=O)(=O)Nc1cccc(-c2cncnc2NCc2cccnc2)c1	1.8%[2.29 µM]	nt	-0.7%	-3.2%	-16.3%	5.2%
CCN1/C(=C\C(C)=O)Sc2ccc(OC)cc21	-1.1%	nt	-3.3%	nt	nt	-6.0%
Cc1ccc(NC(=O)c2ccc3ccccc3n2)nc1	6.31µM*	6.87*	13.0%	-27.2%	-9.3%	-7.3%
C[C@H]1C[C@@H]2[C@H]3CCC4=CC(=O)C=C[C@@]4(C)[C@]3(Cl)[C@@H](Cl)C[C@]2(C)[C@]1(O)C(=O)COP(=O)(O)O	1.6%[11.4 µM]	nt	1.3%[11 µM]	nt	nt	4.5%[11.4 µM]
CCNC(=O)c1cc2c(=O)n3cccc(C)c3nc2n(Cc2ccc(C)cc2)c1=N	0.6%	>57	-2.8%	3.1%	-5.5%	1.58µM*
CC(=O)OC1CC2C(C)(C)C(O)CC[C@@]2(C)C2CC[C@@]3(C)C(c4ccoc4)OC(=O)C4O[C@@]43[C@]12C (stereo not given in full)	nt	nt	nt	16.7%	-9.6%	nt
FC(F)(F)c1cc(CO[C@H]2CCCN[C@H]2c2ccccc2)cc(C(F)(F)F)c1	-2.3%	nt	-7.6%	-20.2%	-4.8%[25.6 µM]	?
SMILES	Luciferase inh	PK Bst	Hsp90 Hop PPI	ERK AVP block	ALOX15 inhib	Tau filament bind
O=C(NCCC1=CCCCC1)C1CCCN(S(=O)(=O)c2cccnc2)C1 (stereo not given)	-0.7%	nt	-1.1%[2.3 µM]	-12.3%	-6.9%	-0.1%
OC[C@@H]1O[C@@H](n2cnc3c(NCc4ccco4)ncnc32)[C@H](O)[C@H]1O	-2.0%[11.4 µM]	nt	-4.9%	nt	nt	12.4%
CN(C)c1ncc2nc(-c3cc(F)cc(F)c3)c(=O)n(C[C@H]3CCCO3)c2n1	0.5%[11.4 µM]	nt	-6.0%	0.6%	2.8%	9.3%
COc1ccc(NC(=O)Nc2ccc3c(c2)N(C)C(=O)CS3)cc1OC	?	nt	-14.5%	25.1µM*	-24.5%	20µM*
Cc1cc(OC2CCCCC2)nc(-c2ccccc2O)n1	0.7%	nt	3.16µM*	-1.0%	-5.5%[11.4 µM]	18.2%[11.4 µM]
N#CC1=C(N)N=C(SCc2ccccc2)C(C(N)=O)C12CCCCC2 (stereo not given)	-0.6%	>57	-14.8%	?	-16.1%	6.31µM*
CCc1c(C)nc2cc(-c3ccc(OC)cc3)[nH]n2c1=O	20µM*	?	-1.5%	14.5%	12.4%	24.1%
COc1ccccc1N1CCN(C(=O)CCc2ccc(S(=O)(=O)NCC(C)C)cc2)CC1	0.6%	>57	-5.3%	25.1µM*	-13.2%	14.6%
CCOC(=O)c1c2c(n3ccccc13)C(=O)c1ccccc1C2=O	1.7%[11.4 µM]	nt	-17.5%[11 µM]	?	1.1%[11.4 µM]	-24.7%[11.4 µM]
Cc1ccc(-c2cc(C(=O)Nc3c(C#N)cnn3C)no2)cc1	12.6µM*	nt	-3.5%	-6.4%	-1.8%	-0.8%
COc1ccccc1-c1ccc2ncnc(NCc3cnc(C)cn3)c2c1	-2.7%[2.29 µM]	nt	-1.7%	20µM*	9.7%	-11.8%
C[C@@H]1CC2(OC3C[C@@]4(C)C5=CC[C@H]6C(C)(C)C(O[C@@H]7OC[C@@H](O)[C@H](O)[C@H]7O)CC[C@@]67C[C@@]57CC[C@]4(C)C31)OC(O)C1(C)OC21 (stereo not given in full)	nt	nt	0.5%	26.6%	-2.6%	481.7%
COc1ccc(NC(=O)N2CCCC3(CCN(C(C)=O)CC3)C2)cc1	0.9%[11.4 µM]	nt	-6.1%	4.8%	2.1%	-2.7%
COc1ccccc1-c1ccc(NC2CCCCC2)nn1	12.6µM*	nt	-4.4%	-12.0%	-6.0%	-5.6%
CCCn1c(C)nc2c(NC(C)CN(C)C)nc(C)nc21 (stereo not given)	nt	nt	-1.1%	0.3%	-1.7%	15.3%
